Screening data from PubChem BioAssay.
Shown are actives, neighbours in structure and some others; about 19% of the full set was active somewhere.
KB-V1 cytotox: KB-V1 MDR subline cytotoxicity | actives 3.4% (n = 400,000) | Potency, µM (top dose mostly 46.1 µM), actives largely listed as cytotoxic | AID 1347076 | KB-V1 MDR cells viability, CellTiter-Glo, 72 h; also: nearly all actives have a fitted effect of over 60% in size
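Following 72 h at 37 degrees C with compound, KB-V1 cell viability was read by CellTiter-Glo luminescence, medium being phenol-red-free DMEM plus 10% FBS; concentration-response parameters came from normalized, curve-fitted qHTS data.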
HT1080NT lethal: kills 2HG-producing HT-1080-NT fibrosarcoma cells. HT-1080-NT fibrosarcoma viability, CellTiter-Glo ATP luminescence, 48 h. Potency, µM (highest dose often 46.1 µM), for the others: top-dose activity, negative = less viability, hits mostly cytotoxic. actives 1.6% (n = 360,000);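 also: NT is the 2HG producing partner of a matched IDH1 knockdown line; 0% = DMSO-treated cells and -100% = media-only wells without cells; nearly all actives have a fitted effect of over 55% in size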
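Toxicity toward the 2HG-producing NT line was scored as %Activity, normalised to DMSO and no-cell wells, from CellTiter-Glo luminescence after 48 hours' treatment.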
KB-3-1 tox: kills parental KB-3-1 adenocarcinoma cells. KB-3-1 viability, CellTiter-Glo ATP luminescence, 72 h. Potency, µM (titrated, usually from 46.1 µM), usual class: cytotoxic. actives 1.4% (n = 400,000). AID 1347075; also: nearly all actives have a fitted effect of over 60% in size
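Luminescent ATP read-out (CellTiter-Glo) measures survival of drug-naive KB-3-1 cells after 72 h compound exposure at 37 °C. Titration series was screened from lowest to highest concentration, with DMSO vehicle plates as background controls.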
HT1080 IDH1KD tx: toxicity to HT-1080 IDH1 knockdown cells (counter line). HT-1080 IDH1 knockdown viability, ATP luminescence, 48 h. Potency, µM (titrated, usually from 46.1 µM), without a hit: at the highest dose activity, negative = toxicity, hits mostly cytotoxic. actives 2% (n = 360,000). AID 686971;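 also: 0% = DMSO wells and -100% = cell-free medium wells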
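CellTiter-Glo luminescence after 48 h compound exposure at 37 degrees C of IDH1-knockdown HT-1080 cells in 5% FBS RPMI. %Activity scaled between DMSO wells and cell-free media wells, with curves fitted and assigned curve classes.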
TDP1 cell noCPT: qHTS for Inhibitors of human tyrosyl-DNA phosphodiesterase 1 (TDP1): qHTS in cells in absence of CPT | DT40 Tdp1-/- hTDP1 cells, no CPT, ATP luminescence, 48 h | Potency, µM (top dose mostly 46.2 µM), for inactives: at the highest dose activity change, negative = growth inhibition, actives largely listed as inhibitors | actives 15% (n = 420,000); also: nearly all actives have a fitted effect of over 55% in size
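Cells were dispensed at 400 per well, compounds added by pin tool, plates incubated ≥48 hr at 37 °C, then CellTiter-Glo added for 30 min at room temperature before luminescence reading. Line: DT40 Tdp1-/- complemented with hTDP1; camptothecin omitted.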
DT40 TDP1 CPT: growth inhibition of DT40 Tdp1-/-;hTDP1 cells with camptothecin (screen for TDP1 inhibitors). chicken DT40 Tdp1-/-;hTDP1 cells + 20 nM CPT, ATP luminescence, 48 h. Potency, µM (titrated, usually from 46.2 µM), without a hit: at the top dose activity change, negative = growth inhibition, actives largely listed as inhibitors. actives 12% (n = 420,000). AID 686979; also: nearly all actives have a fitted effect of over 55% in size
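Cell growth measured by CellTiter-Glo luminescence after a minimum 48 h, 37 C compound exposure with 20 nM CPT in Tdp1-knockout DT40 cells stably expressing hTDP1, seeded 400/well; qHTS titration format.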
* hit, by the source's call; i = inactive; u = inconclusive; x = not tested or not shown. Calls follow the shape of the dose curve; as a rule, active = well fitted curve in the direction sought with a large enough effect; inconclusive = small, poorly fitted or top-dose-only effect, or another doubt; inactive = no such curve, though single readings can be large; an effect the other way counts as inactive or inconclusive. Unless noted, % is scaled to controls: 0 for no effect and ±100 for the full control effect; potency is read from the fitted curve at half-maximal effect.

SMILES | KB-V1 cytotox | HT1080NT lethal | KB-3-1 tox | HT1080 IDH1KD tx | TDP1 cell noCPT | DT40 TDP1 CPT
CN(CC(=O)Nc1ccc(Cl)cc1)C(=O)c1ccc(S(=O)(=O)Nc2ccccc2)cc1 | i | 13µM* | i | 16µM* | u | u
COc1cc(NC(=O)c2ccc(-c3cnn(C)c3)c3ccoc23)cc(OC)c1OC | i | -13% | i | -3% | u | u
COc1ccc(N2CC(NC(=O)COc3cccc(C)c3)CC2=O)cc1OC (centres undefined) | i | x | i | x | 21µM* | -28%
COc1ccc(C(=O)c2sc(Nc3ccc(NC(C)=O)cc3)nc2C)cc1 | i | -1% | i | 4% | 16µM* | 29µM*
CCc1ccc([C@H]2C(C(=O)O)=C[C@@H](CC3CCCC3)N2S(=O)(=O)c2ccc(C)cc2)cc1 | i | -10% | i | -2% | -13% | u
CN1c2ccccc2C2(C)CCCC3=Cc4cc([N+](=O)[O-])cc([N+](=O)[O-])c4OC312 (centres undefined) | u | -1% | u | -5% | 23µM* | 15µM*
O=C(NC1CCCC1)c1ccc(CSCc2ccccc2F)o1 | 15µM* | 9% | i | -12% | u | u
CCOC(=O)Nc1ccc2c(c1)C(=NNC(N)=S)c1ccccc1-2 | 23µM* | u | u | u | 3.3µM* | 6.5µM*
CCN(CC(=O)Nc1ccc(N2CCOCC2)cc1)C(=O)COc1ccccc1OC | i | 21% | i | -2% | -2% | 8%
CC(C)CNS(=O)(=O)c1cc2c3c(c1)CCC(=O)N3CCC2 | i | -10% | i | 1% | 4% | -3%
O=S(=O)(Cc1ccccc1)NC1c2ccccc2Oc2ccccc21 | u | 2% | i | -2% | 21µM* | 15µM*
O=[N+]([O-])c1ccc(N2CCN(Cc3ccccc3)CC2)c2c1no[n+]2[O-] | 6.5µM* | 23µM* | 2.1µM* | 15µM* | 0.26µM* | 0.16µM*
COC(=O)c1c(N)n(-c2ccc(OC)c(OC)c2)c2nc3ccccc3nc12 | i | x | i | x | 9.2µM* | 5.8µM*
Cc1nc(NC(=O)CC(C)C)sc1-c1csc(Nc2ccc(Cl)cc2Cl)n1 | u | u | i | u | 18µM* | u
Fc1ccc(-c2noc3ncnc(N4CCCCC4)c23)cc1 | i | x | i | x | 23µM* | 18µM*
CCOC(=O)[C@]12CCCC=C1N(Cc1ccco1)C(=O)[C@H](CC(=O)NCc1cccs1)C2 | i | 20% | i | 2% | 26µM* | u
CCCCCc1cc(=O)oc2c(C(CCN3CCCCC3)c3ccc(OC)cc3)c(OC)cc(OC)c12 (centres undefined) | u | u | u | -22% | 16µM* | u
Cc1cc(C(=O)N(C)C2CCCCC2)no1 | u | 9% | i | -1% | 14% | -1%
CCOC(=O)C1Nc2ccc(C)cc2C2C=CCC12 (centres undefined) | i | -9% | i | -8% | 18µM* | u
C=CC[C@@H](CC(=O)N(CCO)Cc1ccccc1)C(=O)N[C@@H](COC(=O)[C@@H](CC=C)CC(=O)OC(C)(C)C)Cc1c[nH]c2ccccc12 | i | u | u | u | 21µM* | 26µM*
N#CCCn1c(=O)c(-c2ccc(Cl)cc2)nc2cnc(OCc3ccccc3)nc21 | x | x | x | x | -3% | -13%
CCN1CCN(S(=O)(=O)c2cc3c(cc2Cl)NC(=O)CO3)CC1 | i | 1% | i | 4% | -9% | 1%
O=C(O)c1ccc(Nc2ncc([N+](=O)[O-])cc2[N+](=O)[O-])cc1 | i | 4% | i | 1% | -18% | -3%
COc1ccccc1CNC(=O)CCS(=O)(=O)c1ccc2c(c1)oc(=O)n2C | i | x | u | x | -15% | -18%
CCN(C(=O)Cn1c(C(=O)OC)cc2oc3ccccc3c21)c1cccc(C)c1 | i | x | i | x | 18µM* | 12µM*
SMILES | KB-V1 cytotox | HT1080NT lethal | KB-3-1 tox | HT1080 IDH1KD tx | TDP1 cell noCPT | DT40 TDP1 CPT
CCCCNC(=O)c1nc(C2CCN(S(=O)(=O)c3csc(C(=O)O)c3)CC2)oc1-c1ccccc1 | i | 28% | i | 0% | 1% | -6%
CC(Oc1cccnc1[N+](=O)[O-])C(=O)N1CCc2ccccc21 (centres undefined) | i | -7% | i | 0% | u | -15%
CC(Sc1nc2ccc(C(=O)c3ccccc3)cc2[nH]1)C(=O)O (centres undefined) | i | 14% | i | u | 0% | 5%
OCCN1CCN(CC(O)COc2ccc(-c3ccccc3)cc2)CC1 (centres undefined) | i | -28% | i | -23% | u | u
COc1ccc(Nc2c(-c3ccc(C)o3)nc3ccccn23)cc1 | x | 1% | x | 4% | u | u
Cc1ccn2c(NC3CCCCC3)c(-c3ccc(SC4CCCCC4)cc3)nc2c1 | 18µM* | 9% | u | 2% | 23µM* | u
C#CCOCCOCCOCCNc1nc(N2CCN(C(=O)C(Cc3cc4ccccc4[nH]3)n3cc(C(N)C(C)CC)nn3)CC2)nc(N2CCN(C(=O)C(Cc3cc4ccccc4[nH]3)n3cc(C(N)C(C)CC)nn3)CC2)n1 (centres undefined) | i | -1% | u | -3% | u | 16µM*
Cc1cc2c(cc1C)N[C@]1(C[C@H]3CCC(=O)N4CC[C@@H](C1)[C@@H]34)C(=Nc1ccccc1C)N2 | i | x | i | x | u | -81%
COc1ccc(-c2nc(-c3cccs3)c(-c3cccs3)[nH]2)cc1O | u | -23% | i | u | 13µM* | 16µM*
CC(=O)COc1ccc2c(C)c(-c3ccccc3)c(=O)oc2c1 | u | -11% | i | -18% | 26µM* | u
Cc1ccc(NC(=O)CSc2ncnc3ccccc23)cc1S(=O)(=O)N1CCOCC1 | i | u | i | u | 15µM* | u
Cc1ccc(S(=O)(=O)N2CCN(C(=O)CN3C(=O)NC(C)(c4ccc5ccccc5c4)C3=O)CC2)cc1 (centres undefined) | u | -9% | i | 0% | u | u
Cc1nnc(SCc2cc(=O)n3c(C)cccc3n2)s1 | x | x | x | x | 2% | -6%
Cc1ccc(-n2nc(C)c3c(C)c(CCC(=O)NC(C)c4ccccc4)c(C)nc32)cc1 (centres undefined) | i | 6% | i | -1% | u | u
COc1ccc(-c2csc(N(CC3CCCO3)C(=O)c3ccco3)n2)cc1 (centres undefined) | i | -14% | u | -26% | 21µM* | 21µM*
COc1ccc(C(=O)N2CCN(S(=O)(=O)c3ccc(F)cc3)CC2)cc1OC | u | 4% | i | 1% | -8% | 1%
C#CC[N+]1(CC#Cc2ccccc2)CCCCC1 | i | 4% | i | 1% | 16µM* | 16µM*
